High-throughput results deposited in PubChem BioAssay by National Center for Advancing Translational Sciences (NCATS).
NS1 function inh – blocks influenza NS1 protein function; Potency, µM (titrated, usually from 46.1 µM); AID 2326; 270,000 tested, 0.4% active; calls by dose curve; also: actives are rising curves; nearly all actives have a fitted effect of over 50% in size
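A cell-based growth assay was used: compounds that relieve NS1-induced slow growth of budding yeast raise OD600. Assay medium was yeast nitrogen base with ammonium sulphate and -URA supplement, pH 6.0, with 2% galactose.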
Pf growth 96h – P. falciparum growth inhibition at 96 hour, primary screen for plastid delayed-death inhibitors; P. falciparum luciferase reporter growth, 96 h; Potency, µM (series often up to 28.7 µM), actives largely listed as inhibitors; 320,000 tested, 6.9% active; AID 504834
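Plates of compound plus infected erythrocytes (2% hematocrit, 0.05% parasitemia final) incubate 96 hours, 37 C, 5% CO2. Detection reagent added; reduced luminescence from the parasites' luciferase reporter flags inhibition.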
Cycloheximide cs – counter-screen hit for Shiga toxin inhibitors, cycloheximide. AID 2314. cell reporter, cycloheximide protein synthesis inhibition counterscreen. max response, %. 300,000 tested, 12% active; in the data active = max response mostly above about 13%, no sharp cut-off; inactive = mostly below about 14%; also: read at 38.3 µM for the half of the compounds with a filed dose
SARS PLP yeast – SARS-CoV PLP inhibition in yeast; S. cerevisiae expressing SARS-CoV PLpro, growth rescue; Potency, µM (series often up to 32.9 µM), usual class: activators; 330,000 tested, 0.19% active; AID 485353; calls by dose curve; also: nearly all actives have a fitted effect of over 55% in size
Pf growth 48h – P. falciparum growth inhibition at 48 hours (one generation); Potency, µM (titrated, usually from 28.7 µM), hits mostly inhibitors; AID 504832; 310,000 tested, 5.9% active; P. falciparum luciferase growth in erythrocytes, 48 h
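Luciferase-expressing parasites in RBCs, 2% Hct / 0.1% parasitemia final; RPMI 1640 + 0.5% Albumax; 37 C, 5% CO2, one generation; luminescence read-out, lower signal = inhibition.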
Shiga toxin inh – Shiga toxin inhibition; inhibition, % at 38.7 µM; Vero cells, Shiga toxin protein synthesis inhibition reporter; AID 2315; 290,000 tested, 9.2% active; in the data active = inhibition mostly above about 28%, no sharp cut-off; inactive = mostly below about 43%
Each line names hits and unclear results; the compound was inactive in the other large screens. Most compounds without a hit are left out; they make up all but 21% or so of the library. Unless noted, calls follow the shape of the dose curve; as a rule, active = well fitted inhibition curve with a large enough effect; inconclusive = small, poorly fitted or top-dose-only effect, or another doubt; inactive = no such curve, though single readings can be large or run the other way.

CCn1c(C)nnc1SCC(=O)Nc1nccs1	none
CC1CCc2c(sc3nc(CN4CCOCC4)nc(N4CCc5ccccc5C4)c23)C1 (stereo not given)	Pf growth 96h 4.7µM, Pf growth 48h 13µM
COc1ccc(S(=O)(=O)NCC2CCCN(C(=O)c3ccccc3)C2)cc1 (stereo not given)	none
CCOc1ccccc1NC(=O)CCc1c(C)nn(-c2ccc(N3CCCCC3)nn2)c1C	Pf growth 96h inconclusive, Pf growth 48h inconclusive
Cc1ccccc1CN1CCC(n2nccc2NC(=O)c2cccnc2)CC1	Pf growth 96h 9.3µM, Pf growth 48h inconclusive
COc1ccc(C[C@@H]2CN3C(=NC[C@@H]3C)N2C[C@H](C)NC(=O)c2ccc(C)c(Br)c2)cc1	Pf growth 96h 2.62µM, Pf growth 48h 8.28µM
CN(CCN1CCc2ccccc2C1)Cc1nc(Cc2ccccc2F)no1	Pf growth 96h 10µM, Pf growth 48h inconclusive
CN1CCCN(C(=O)CNC(=O)c2ccccc2Br)CC1	none (no result: NS1 function inh, Pf growth 96h, Cycloheximide cs, Pf growth 48h, Shiga toxin inh)
Cc1c(C(=O)N2CCN(C)CC2)oc2ccc(Br)cc12	Pf growth 96h inconclusive, Cycloheximide cs 33, Shiga toxin inh 46
Cc1ccc2nc(NC(=O)Cn3cc4c(n3)CCCCC4)sc2c1	Cycloheximide cs 16
O=C(Nc1ccc(O)cc1)C1CCCO1 (stereo not given)	none (no result: Pf growth 48h)
O=C(CSc1nc2ccc(Cl)cc2[nH]1)c1cccs1	Cycloheximide cs 57.8, Shiga toxin inh 122.4
CN(C)c1ccc(/C=C/C(=O)c2ccccc2)cc1[N+](=O)[O-]	Pf growth 96h 9.3µM, Cycloheximide cs 62, Shiga toxin inh active
CCn1nc(C(=O)OCC(=O)c2cc(C)n(Cc3cccs3)c2C)c2ccccc2c1=O	Cycloheximide cs 72, Shiga toxin inh 66
COc1cc(OC)cc(C(=O)OCC(=O)NC2CCCCCC2)c1	none (no result: NS1 function inh, Cycloheximide cs, Shiga toxin inh)
O=C(COC(=O)/C=C/c1ccccc1)NCCC1=CCCCC1	none
O=C1CCn2nc(-c3ccc(Cl)cc3)cc2N1	Pf growth 96h inconclusive, Cycloheximide cs 44, Shiga toxin inh 79
CC1(c2ccccc2Cl)NC(=O)N(CC(=O)Nc2ccc3c(c2)OCO3)C1=O (stereo not given)	Pf growth 96h inconclusive, Pf growth 48h inconclusive
CC1=C(C(=O)Nc2ccccc2C(=O)NCc2ccccc2)SCCO1	Pf growth 96h inconclusive, Pf growth 48h inconclusive
CCOC(=O)C1=C(C)NC(C)=C(C(=O)OCC)C1C(=O)OCC(=O)NCc1ccc(F)cc1	none (no result: NS1 function inh, Pf growth 96h, Cycloheximide cs, Pf growth 48h, Shiga toxin inh)
COc1ccc(/C=C/C(=O)NC2CC3CCC2C3)cc1 (stereo not given)	Pf growth 96h inconclusive, Cycloheximide cs 27.0 (no result: Shiga toxin inh)
COc1ccc(N(C(=O)CNC(=O)c2cccs2)C(C(=O)NCC2CCCO2)c2ccc(OC)c(OC)c2)cc1 (stereo not given)	Pf growth 96h inconclusive, Pf growth 48h inconclusive
CCOc1cccc(-c2nnc3sc(C4CCCCC4)nn23)c1	Pf growth 96h 10µM, Pf growth 48h 9.3µM
COc1ccc(NC(=O)c2cc(-c3ccccc3OC)on2)cc1	Cycloheximide cs 19, Pf growth 48h inconclusive, Shiga toxin inh 88
O=C(NCCC1CCCCN1S(=O)(=O)c1cccs1)C(=O)NCc1ccccc1 (stereo not given)	Pf growth 96h inconclusive, Pf growth 48h inconclusive (no result: NS1 function inh, Cycloheximide cs, Shiga toxin inh)
Cc1cccc(N/C(=N/S(=O)(=O)c2ccccc2)c2ccccc2)n1	Cycloheximide cs 15
CS(=O)(=O)c1ccc(Cl)c(NC(=O)CCN2C(=O)NC3(CCCC3)C2=O)c1	none (no result: NS1 function inh, Pf growth 96h, Cycloheximide cs, Pf growth 48h, Shiga toxin inh)
COCCCNC(=O)CCc1nc2cccnc2n1Cc1ccccc1	Pf growth 96h 8.3µM
COc1ccc(NC(=O)c2ccco2)cn1	none
C=CCn1c(SCC(=O)N2CCCC2)nc2c([nH]c3ccccc32)c1=O	none
O=C(CCN1C(=O)c2ccccc2S1(=O)=O)Nc1cccc(F)c1	none (no result: NS1 function inh, Cycloheximide cs, Shiga toxin inh)
COc1ccc(-c2coc3cc(OC)cc(OC)c3c2=O)cc1	Cycloheximide cs 34.2, Shiga toxin inh 49.0
Brc1ccc(NCc2cccc3ccccc23)nc1	Cycloheximide cs 26.5 (no result: Pf growth 48h)
Cn1cc(CNCCN2CCCCC2=O)c(-c2cccc(Cl)c2)n1	none
COc1cc(OC)cc(C(=O)Nn2cnnc2)c1	none
